# A selection: hits, their analogues and other compounds. The true share with any hit is near 4.3%.
# esBAF inh: Bmi1 luciferase reporter increase in mESCs, primary screen, esBAF inhibitor project, mouse ES cells, Bmi1 luciferase knock-in, single point; reporter increase, % at 12.5 µM; 24 h; 100% = twice the neutral-well signal; actives 2% (n = 350,000); in the data active = activation above about 40%;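 note: 0% = median of the plate's neutral control wells and 100% = double that signal; a rise in the Bmi1 reporter signal indicates esBAF inhibition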
# HSF1 inh: HSF1 inhibitors in luciferase reporter cells, primary screen, cell-based, NIH3T3, luminescence; actives 0.77% (n = 300,000); activity change, negative = inhibition, % at 7.5 µM (by protocol); AID 2098, 2009; NIH3T3-HGL HSE-luciferase, MG132-induced, luminescence 8 h; hits give low values;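 active = more than half of replicate wells show activity change below -50%, luminescence cut by over half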;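 note: luciferase reports HSF-1 transcriptional activity via heat shock element; 0% = median of DMSO wells and -100% = zero luminescence signal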
# Wnt bcat act: Wnt/beta-catenin pathway activators, primary screen, cell-based, plate reader, single point | AID 743398, 2014 | activation, % at 9.35 µM | actives 1.2% (n = 300,000) | Wnt/beta-catenin reporter cell assay, activator; in the data active = activation above about 30%, passing the limit was not always enough;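 note: 0% = neutral control wells and 100% = positive control wells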
# HSF-1 act: HSF-1 activators, primary screen, NIH3T3-HGL cells, MG132 stress, luminescence, single point; activation, % at 9 µM; actives 1.7% (n = 300,000); NIH3T3-HGL HSF-1 luciferase reporter, 8 h; 100% = twice DMSO control signal;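 active = mean replicate activation of at least 50% with a set share of replicates each reaching 50%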;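 note: 0% = median of the neutral control wells and 100% = twice that signal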
# SMARCA2 act: SMARCA2 (BRM) function activators, primary screen, cell-based, luminescence, high throughput; MG213 cells, MMTV-luciferase reporter, dexamethasone, overnight; activation, % at 9.1 µM; actives 1% (n = 370,000); AID 652017, 2013; in the data active = activation above about 7.8%;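 note: 0% = vehicle wells and 100% = reference activator wells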
# MITF TRPM1 HTS: activators of MITF-driven TRPM1 promoter reporter, primary screen, cell-based, SK-MEL-5, luciferase, single point | activation, % at 12.5 µM | actives 0.75% (n = 300,000) | SK-MEL-5 TRPM1-promoter luciferase, 24 h; % of positive control, neutral wells = 0;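 active = mean activation of at least 80% with every replicate also reaching 80%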;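 note: 0% = neutral control wells and 100% = parthenolide positive control wells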
# * = called active by the depositor; ? = inconclusive; . = no result given.
SMILES,esBAF inh,HSF1 inh,Wnt bcat act,HSF-1 act,SMARCA2 act,MITF TRPM1 HTS
CCCN(C)C[C@@H]1Oc2ncc(-c3cccc(F)c3)cc2C(=O)N([C@H](C)CO)C[C@@H]1C,3,.,.,.,.,.
Cc1cc(C)c2sc(NC(=O)c3ccc([N+](=O)[O-])o3)nc2c1,27,54,-1,77*,-2,.
O=C(c1cc2ccccc2oc1=O)N(Cc1cccc(Br)c1)C1CCS(=O)(=O)C1 (stereo not given),24,.,0,.,0,11
CN(Cc1cnn(C)c1)C(=O)c1cc(COc2c(F)cccc2F)on1,47*,.,.,.,0,15
Cc1nc(SCC(=O)c2ccccc2)c(C#N)c(-c2ccco2)c1C(=O)NCc1ccco1,5,52,.,76*,0,-6
CNC[C@@H]1OCCCC[C@@H](C)Oc2ccc(N(C)C)cc2C(=O)N([C@H](C)CO)C[C@@H]1C,2,.,.,.,.,.
Cc1nc2cc(NC(=O)CCS(=O)(=O)c3ccccc3)ccc2s1,.,22,5,52*,1,32
Cc1occc1-c1nnc(SCC(=O)Nc2nc(C(C)(C)C)cs2)o1,39,12,-1,18,-1,10
O=C(CCC1CCCC1)Nc1ccc([N+](=O)[O-])cn1,59*,14,.,10,6,42
CC(Oc1ccccc1)C(=O)N1CCN(C(=O)C(C)Oc2ccccc2)CC1 (stereo not given),-2,-5,6,-14,0,0
C[C@@H]1CN([C@H](C)CO)C(=O)c2cc(C#CCN(C)C)cnc2O[C@@H]1CN(C)Cc1cccc(C(=O)O)c1,-3,.,.,.,.,.
CCOc1cnc(-c2ccc(OC)cc2)o1,.,5,.,1,7,92*
CC(C)(C)C(=O)NNC(=O)c1cc2sccc2s1,.,-14,41*,8,-2,-4
COc1cccc(C(=O)Nc2cccc(C(=O)NC3=NN(c4c(Cl)cc(Cl)cc4Cl)C(=O)C3)c2)c1,6,10,32*,19,-2,.
CCCCSC(=O)Nc1ccccc1,50*,8,5,22,4,9
CCNc1cccc2c1C(=O)N(C)C2=O,3,-5,-2,-10,7.8*,-1
O=C(NCc1ccccc1)c1cccnc1,-4,-1,0,-7,-2,.
COc1ccc(NC(=O)Nc2ccc3nccnc3c2)cc1,55*,22,.,15,7.9*,96*
COc1ccc(S(=O)(=O)N2CCN(CCC(=O)Nc3ccccc3F)CC2)cc1,-3,5,-2,22,-1,4
CCOc1cccc(C(=O)NC(=S)Nc2cccnc2)c1,.,11,.,11,5,6
CCOc1ccccc1C(=O)Nc1ccc(NC(=O)c2ccccc2)cc1,-3,-79*,-2,-83,0,19
COc1cc(/C=C/C(=O)N2CCOCC2)ccc1OCc1ccccc1,5,46,.,75*,-3,-13
Nc1c(C(=O)Nc2ccc3c(c2)OCCO3)nnn1Cc1cccc(Br)c1,55*,12,42*,26,4,102*
O=C(Nc1ccc([N+](=O)[O-])cn1)c1cccnc1,-6,-5,-3,6,-3,.
CCC(c1nnnn1Cc1ccco1)N(Cc1ccccc1OC)Cc1cc2cc(C)ccc2[nH]c1=O (stereo not given),5,88,-2,89*,-3,.
SMILES,esBAF inh,HSF1 inh,Wnt bcat act,HSF-1 act,SMARCA2 act,MITF TRPM1 HTS
Cc1ccc(S(=O)(=O)CCC(=O)OCC(=O)NNC(=O)c2ccc([N+](=O)[O-])cc2)cc1,-4,.,-4,.,-2,1
COc1ccc2c(c1)C1=NN(/C(C)=C\C(C)=O)C(c3ccccc3)C1CC2 (stereo not given),48*,26,.,46,5,19
COCC(=O)N(C)C[C@@H]1Oc2cc(C#C[C@H](C)O)ccc2S(=O)(=O)N([C@H](C)CO)C[C@@H]1C,1,.,.,.,.,.
C[C@H](CO)N1C[C@H](C)[C@H](CN(C)S(=O)(=O)c2ccccc2)Oc2ccc(NC(=O)CCC(F)(F)F)cc2C1=O,1,.,.,.,.,.
CCc1noc(C)c1C(=O)N1CCCC(C(=O)c2cc(F)ccc2OC)C1 (stereo not given),6,-6,2,-4,-1,3
C[C@H](CO)N1C[C@H](C)[C@H](CN(C)C(=O)C2CC2)Oc2ncc(C#Cc3ccccc3F)cc2C1=O,1,.,.,.,.,.
COc1cccc(NC(=O)c2ccccc2-c2ccccc2C(=O)O)c1,-4,-3,0,5,-4,.
CCc1cc2c(=O)c(-c3cscn3)coc2cc1O,90*,18,5,20,6,25
Cc1noc(C)c1NC(=O)Nc1ccc2c(c1)CC(=O)N([C@@H](C)CO)C[C@@H](C)[C@@H](CN(C)S(=O)(=O)c1cccs1)O2,1,.,.,.,.,.
C=CCN1CCc2cc(O)c(O)cc2C(c2ccccc2)C1 (stereo not given),-2,.,-1,.,-1,-4
COc1cc(C)ccc1OCc1cc(C(=O)N2CCCCCCC2)no1,55*,28,20,33,2,63
Cc1sc2nc(CSc3nc4ccccc4c(=O)n3CCCN3CCOCC3)[nH]c(=O)c2c1C,2,41,-7,61*,1,5
CCS(=O)(=O)c1ncc(Cl)c(C(=O)Nc2ccccc2OC)n1,-52,381,0,490*,3,.
c1coc(CN(Cc2cccs2)Cc2nnnn2C2CCCCC2)c1,1,10,.,17,0,-8
CCCn1cccc(C(=O)Nc2ccc(OC)cc2)c1=O,27,10,5,18,1,27
COc1ccccc1OCCOCCOc1ccc(C)cc1Br,.,3,-4,-4,-3,14
C[C@@H]1CCCCO[C@@H](CN(C)Cc2ccc(Cl)c(Cl)c2)[C@H](C)CN([C@@H](C)CO)C(=O)c2cc(NS(=O)(=O)c3ccc(Cl)cc3)ccc2O1,9,.,.,.,.,.
Cc1cc(NC(=O)OC2CCCCC2)ccc1[N+](=O)[O-],67*,34,16,71*,2,120*
Cn1cccc1/C=C1\SC(=O)N(c2ccccc2)C1=O,.,24,41*,65*,5,95*
Clc1cccc(CSc2ncnc3c2ncn3C2CCCCO2)c1 (stereo not given),76*,.,8,.,0,75
CCCc1c(C)c2ccc(OCC(C)=O)cc2oc1=O,?,16,10,40,4,.
Cc1nc(C#N)c(N/N=C/c2cccc(Cl)c2)o1,93*,13,28,24,7,72
CCc1nnc(NC(=O)C2CCCN(C(=O)c3ccc(Cl)cc3)C2)s1 (stereo not given),50*,.,-2,.,-1,60

# High-throughput results from PubChem BioAssay.
